The text below walks through data of PubChem BioAssay AID1347131 (National Center for Advancing Translational Sciences (NCATS), 2019).

Hit rate of the full screen: of about 410,000 compounds, about 2,000 (0.49%) were called active. Entries that show only a call come without a potency. About 8% were inconclusive and are not listed. Calls come from the whole dose curve; tested in HEK293 reporter line. Many of the other results were omitted from the sample, so actives are more common in it than they were.
Potency is the fitted concentration of half-maximal effect.

The nature of this experiment: qHTS Assay for Foot and Mouth Disease Virus Antivirals: Primary Screen against the MLPCN compound library. Note: nearly all actives have a fitted effect of over 55% in size. The following applies: FMDV antiviral cell-based qHTS; series mostly up to 57.9 µM.
Take `CC1Cc2nc(SCC(=O)N3CCN(c4ccccc4)CC3)n(C)c(=O)c2S1` (stereo not drawn): the Potency entry is “inactive”.
Consider `CCOc1cccc2cc(C(=O)NC(C)c3ccccc3)c(=N)oc12` (stereo not drawn), for which the Potency result was “inactive”.
Then `O=C(c1ccco1)N1CCN(c2c([N+](=O)[O-])nn(-c3cccc(Cl)c3)[n+]2[O-])CC1`, with “inactive”.
Then `O=C(Nc1ccc2nc3n(c(=O)c2c1)CCCCC3)c1cccc(C(F)(F)F)c1`, with “inactive”; and `O=C(COc1ccc(F)cc1)Nc1ccc2nc(SCC(=O)N3CCOCC3)sc2c1`, with 25.1 µM (active).
Then `N#Cc1cc2c(nc1SCC(=O)Nc1ccc(OC(F)(F)F)cc1)C1CCN2CC1`, with 15.8 µM (active).
As to `CC(C)CNc1nc2c(c(=O)n(C)c(=O)n2C)n1Cc1cccc(Br)c1`, the Potency result was “inactive”.
Then `Cc1cc2nc(-c3ccc[nH]c3=O)[nH]c2cc1C`, with 12.6 µM (active).
Next, `COc1cc(SC)ccc1C(=O)NCCOc1c(C)cc(C)cc1C`: “inactive”; `CCOC(=O)C1(CCOc2ccccc2)CCN(Cc2ccc(OC)c(O)c2)CC1`: “inactive”; `COc1ccc(Cl)cc1NC(=O)CCCS(=O)(=O)c1nc(-c2ccc(OC)c(OC)c2)cc(C(F)(F)F)n1`: 28.2 µM (active).
Take `CCc1nc(SCC(=O)N2CCN(c3ccccc3)CC2)c2oc3ccccc3c2n1`: the Potency was 25.1 µM (active).
Next, `C=CC(COCc1ccccc1)N([C@@H](Cc1ccccc1)C(=O)OC)S(=O)(=O)c1ccccc1Br` (stereo partly drawn): “inactive”.
Then `Cc1ccc(S(=O)(=O)N(C)CC(=O)Nc2ccncc2)cc1`, with “inactive”; and `CCc1ccc(S(=O)(=O)N/N=C\c2ccc3c(c2)OCO3)cc1`, with “inactive”.
Next, `CN(C)c1ccc(C(=O)N2CCCC(CCC(=O)N3CCN(c4ccccn4)CC3)C2)cc1` (stereo not drawn): “inactive”; `CCC(C)c1ccccc1OCCCCN1CCCC1` (stereo not drawn): “inactive”; `c1ccc(Sc2cccc3ccccc23)c(CNC2=NCCN2)c1`: “inactive”.
As to `COc1cccc2[nH]c3c(N4CCc5ccccc5C4)ncnc3c12`, the Potency entry was “inactive”.
Then `CC(=O)c1ccc(NC(=O)c2noc3c2CCC3)cc1`, with 20 µM (active); and `Cc1ccccc1CS(=O)(=O)c1ccc(C(=O)N2CCOCC2)cc1[N+](=O)[O-]`, with “inactive”.
Then `CCOc1ccc(C(=O)Nc2ccc3nc(SCC(=O)N(C)c4ccccc4)sc3c2)cc1`, with “inactive”; and `Nc1cccc2c1C(=O)N(CCOc1ccccc1F)C2=O`, with 15.8 µM (active).
Then `CCC(Sc1nc(C)cc(C)n1)C(=O)O` (stereo not drawn), with “inactive”; and `CN(CC(=O)NCc1ccccc1)CC(=O)Nc1ccc(Cl)c(C(F)(F)F)c1`, with “inactive”; and `C=CCn1c(SCC(=O)Nc2cccnc2Cl)nnc1-c1ccccc1F`, with “inactive”.
`CC(C)c1cc(Br)c(NC(=O)Nc2cccnc2)c(Br)c1`: the Potency entry was “inactive”.
Then `Cc1oc(-c2ccc(Cl)cc2)nc1CN1CCCC(C(=O)NCCCN2CCCC2=O)C1` (stereo not drawn), with 7.94 µM (active); and `Cc1nc(-c2cccc(NC(=O)c3ccc(Cl)c(S(=O)(=O)N4CCCC4)c3)c2)cs1`, with “inactive”; and `COc1cccc(Nc2c3c(nc4c(-c5ccccc5)c(C)nn24)CCC3)c1`, with “inactive”.
In the case of `Cc1ccc2[nH]c(C(=O)N3CCCCC3)cc2c1`, the Potency result was “inactive”.
`Cc1cccc(NC(=O)/C(C#N)=C\c2ccc(C(=O)O)cc2)c1`: the Potency entry is “inactive”.
On to `CCOCCCNC(=S)N1CCN(c2nc(-c3ccccc3)cs2)CC1`, for which the Potency result is “inactive”.
Next, `COc1ccc(-c2csc(N3C(=O)CNC3=S)n2)cc1`: 10 µM (active).
As to `CCN(CC)CCNC(=O)c1nn(-c2ccc(Cl)cc2)c2c1CCc1cc(OC)ccc1-2`, the Potency result is “inactive”.
Turning to `O=C(N/N=C/c1cccs1)C(O)c1ccccc1` (stereo not drawn), the Potency entry is “inactive”.
Then `Cc1cc(C)cc(-n2ccnc2SCC(=O)Nc2ccccc2F)c1`, with “inactive”; and `COc1ccc2c(CC(=O)Nc3ccccc3N3CCOCC3)coc2c1`, with “inactive”; and `C=CC[C@@H](CC(=O)OC(C)(C)C)C(=O)OC[C@@H]1CCCN1C(=O)[C@@H](CC=C)CC(=O)N[C@@H](CO)Cc1ccccc1`, with “inactive”.
Then `O=C(Nc1cccc(N2C(=O)C3CCCCC3C2=O)c1)c1ccccc1` (stereo not drawn), with 14.1 µM (active); and `O=C(Nc1ccc(Cl)c(C(F)(F)F)c1)c1cc2nc(-c3ccc4c(c3)OCO4)cc(C(F)(F)F)n2n1`, with “inactive”.
With `CCCCn1nc2cc(C(=O)NCC34CC5CC(CC(C5)C3)C4)ccc2c1OC`, the Potency result was “inactive”.
With `CN(C(=O)OC(C)(C)C)c1ccc(-c2nc3ccccc3s2)cc1`, the Potency entry is “inactive”.
For `COc1ccccc1N=C1SCC(=O)N1c1ccccc1OC`, the Potency result was “inactive”.
Regarding `Cc1cc(C)cc(-n2c(SCC(=O)Nc3cccc(F)c3)nc3c([nH]c4ccccc43)c2=O)c1`, the Potency result is “inactive”.
With `O=C(Nc1ccc2c(c1)OCO2)c1cc(-c2ccc(Br)cc2)on1`, the Potency result is “inactive”.
Next, `CSCCC(c1nnnn1C1CCCCC1)N1CCC(n2c(=O)[nH]c3ccccc32)CC1` (stereo not drawn): “inactive”.
As for `CC[C@H]1c2[nH]c3ccc(C(C)C)cc3c2[C@@H]2CCN3C(=O)CCC[C@H]1[C@H]23`, the Potency entry is “inactive”.
Next, `O=C(NC(=S)Nc1ccc2c(c1)OCO2)c1ccc(Cl)cc1`: “inactive”; `Cc1ccc(S(=O)(=O)c2c(C)nn(C(C)(C)C)c2OC(=O)C(C)(C)C)cc1`: “inactive”; `Cc1ccc2nc(-c3ccc(NC(=O)COC(=O)c4ccco4)cc3)sc2c1`: 12.6 µM (active).
On to `Cc1cc(C)c2nc(C(F)(F)F)nc(N3CCN(C(=O)c4ccco4)CC3)c2c1`, for which the Potency result is “inactive”.
Then `CC(C)(C)n1ncc2c(=O)n(Cc3c(Cl)cccc3Br)cnc21`, with “inactive”; and `Cc1noc(C)c1CSc1nnc(-c2cc(Cl)ccc2Cl)n1N`, with “inactive”.
Then `CCOc1ccc2nc(NC(=O)c3cccn(Cc4ccc(C)cc4)c3=O)sc2c1`, with “inactive”; and `O=C(/C=C\Nc1ccccn1)c1ccccc1`, with 10 µM (active); and `O=C(Nc1ccccn1)C(F)(F)C(F)(F)C(F)(F)C(F)(F)C(=O)Nc1ccccn1`, with “inactive”.
As to `Cc1ccc(OCc2nc(-c3ccccn3)no2)c(Br)c1`, the Potency was 20 µM (active).
In the case of `COC(=O)c1[nH]c2cc(OC)ccc2c1NC(=O)CN1CCN(c2cccc(C)c2)C(C)C1` (stereo not drawn), the Potency entry is “inactive”.
Then `Clc1ccc(OCc2cc(-c3ccccc3)no2)c(Cl)c1`, with 12.6 µM (active).
Next, `CCOc1ccccc1C(=O)NC(C(=O)N(C)Cc1ccc2c(c1)OCO2)C(C)C` (stereo not drawn): “inactive”; `COc1cc2[nH]c(=S)nc(NC3CCCCCC3)c2cc1OC`: “inactive”; `CCOC(=O)c1cc(C)n(CC2CCC(C(=O)Nc3ccc(OC)cc3)CC2)c1C` (stereo not drawn): “inactive”.
